High-throughput results (PubChem)
TDP1 cell noCPT = qHTS for Inhibitors of human tyrosyl-DNA phosphodiesterase 1 (TDP1): qHTS in cells in absence of CPT | DT40 Tdp1-/- hTDP1 cells, no CPT, ATP luminescence, 48 h | Potency, µM (top dose mostly 46.2 µM), usual class: inhibitors | 420,000 compounds, 15% hits; also: nearly all actives have a fitted effect of over 55% in size
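Compound effects on proliferation are scored in DT40 Tdp1-/-;hTDP1 cells in the absence of CPT. ATP levels (CellTiter-Glo luminescence) are recorded after a ≥48 hr, 37 °C incubation.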
KB-V1 MDR tox = kills drug-selected multidrug resistant KB-V1 cells; KB-V1 MDR cells viability, CellTiter-Glo, 72 h; Potency, µM (highest dose often 46.1 µM), actives largely listed as cytotoxic; 400,000 compounds, 3.4% hits; AID 1347076; also: nearly all actives have a fitted effect of over 60% in size
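Following 72 h at 37 degrees C with compound, KB-V1 cell viability was read by CellTiter-Glo luminescence, medium being phenol-red-free DMEM plus 10% FBS; concentration-response parameters came from normalized, curve-fitted qHTS data.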
DT40 TDP1 CPT = DT40-hTDP1 cell growth loss with CPT. chicken DT40 Tdp1-/-;hTDP1 cells + 20 nM CPT, ATP luminescence, 48 h. Potency, µM (series often up to 46.2 µM), actives largely listed as inhibitors. 420,000 compounds, 12% hits. AID 686979; also: nearly all actives have a fitted effect of over 55% in size
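Chicken DT40 Tdp1-/- cells stably complemented with human TDP1 were seeded at 400 cells/well in medium containing 20 nM camptothecin, exposed to pin-transferred compounds, and grown at 37 °C for at least 48 hr. Viability was read as ATP luminescence.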
KB-3-1 tox = kills parental KB-3-1 adenocarcinoma cells; KB-3-1 viability, CellTiter-Glo ATP luminescence, 72 h; Potency, µM (highest dose often 46.1 µM), actives largely listed as cytotoxic; 400,000 compounds, 1.4% hits; AID 1347075; also: nearly all actives have a fitted effect of over 60% in size
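72 h, 37 °C compound treatment of KB-3-1 parental cells; CellTiter-Glo added, 10 min, luminescence read. Data corrected against DMSO-only plates and normalized before curve fitting.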
HT1080NT lethal = kills 2HG-producing HT-1080-NT fibrosarcoma cells; HT-1080-NT fibrosarcoma viability, CellTiter-Glo ATP luminescence, 48 h; Potency, µM (highest dose often 46.1 µM), most hits filed as cytotoxic; 360,000 compounds, 1.6% hits;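 also: NT is the 2HG producing partner of a matched IDH1 knockdown line; nearly all actives have a fitted effect of over 55% in size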
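Viability by CellTiter-Glo luminescence after 48 h compound exposure at 37C of HT-1080-NT cells (750/well, RPMI, 5% FBS). % activity scaled between DMSO wells and medium-only wells, then curve-fitted and categorized by curve class.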
HT1080 IDH1KD tx = toxicity to HT-1080 IDH1 knockdown cells (counter line); Potency, µM (top dose mostly 46.1 µM), actives largely listed as cytotoxic; 360,000 compounds, 2% hits; HT-1080 IDH1 knockdown viability, ATP luminescence, 48 h; AID 686971
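Cytotoxicity counter-line: IDH1KD HT-1080, 48 h, CellTiter-Glo. Curves classed by r2, magnitude and activity.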
Hits are given with their value; n = inactive; u = inconclusive; x = no result given. Sampled rows, rich in hits. Any-hit rate of the full collection: about 19%. Calls follow the shape of the dose curve; as a rule, active = well fitted curve in the direction sought with a large enough effect; inconclusive = small, poorly fitted or top-dose-only effect, or another doubt; inactive = no such curve, though single readings can be large; an effect the other way counts as inactive or inconclusive.

SMILES	TDP1 cell noCPT	KB-V1 MDR tox	DT40 TDP1 CPT	KB-3-1 tox	HT1080NT lethal	HT1080 IDH1KD tx
Cc1cc(C)c(NC(=O)C(=O)NCC(c2cccnc2)N2CCN(Cc3ccccc3)CC2)c(C)c1 (stereo not given)	5.8µM	n	11.6µM	n	x	x
N#C/C(=C\c1c(Oc2ccc(F)cc2)nc2ccccn2c1=O)c1nc2ccccc2s1	11.6µM	n	u	n	x	x
O=C(CSc1cccc2cccc(Cl)c12)NCc1cccs1	25.9µM	n	u	u	n	n
O=C(CN1CCN(Cc2ccccc2)CC1)Nc1ccccc1-c1ccccc1	29µM	u	26µM	n	n	n
O=C(COC(=O)/C=C/c1cccc(F)c1)NC(=O)NC1CCCC1	u	n	u	n	n	n
COc1ccc(NC(=O)c2nc(C)c(C3(C)CC(c4ccccc4)=NO3)s2)cc1 (stereo not given)	5.8µM	u	1.03µM	4.61µM	u	u
Cc1nn(C(C)C(=O)NCc2ccc(OC(C)C)cc2)c(=O)c2c1sc1ccccc12 (stereo not given)	u	n	u	n	x	x
CC(C)[C@@H](C(=O)N[C@@H](Cc1ccccc1)C(=O)O)N1C(=O)N2CCc3c([nH]c4ccccc34)[C@@]2(C)C1=O	n	n	n	n	n	n
O=C(O)c1cc2c(ncc3c(=O)n(-c4ccccc4)[nH]c32)s1	n	n	u	n	n	n
Cc1cc(=O)[nH]c(N2CCCCC2)n1	n	n	n	n	n	n
Cc1ccc(N(C)S(=O)(=O)c2csc(C(N)=O)c2)cc1C	n	n	n	n	n	n
CCOC(=O)c1c(S(=O)(=O)N2CCCC(C(=O)Nc3ccc(C)cc3C)C2)c(C)n(CC)c1C (stereo not given)	u	n	u	n	x	x
COc1ccc(OCCSc2nnc(Cc3cccc4ccccc34)n2N)cc1	u	n	u	u	n	n
O=Nc1ccc(NO)c2ccccc12	13µM	u	u	u	u	16.4µM
Cc1oc2ccc(O)c(CN3CCCC3)c2c1C(=O)Nc1cccc(Cl)c1C	21µM	n	16µM	n	x	x
COc1cccc(-c2nnc3sc(-c4cccs4)nn23)c1	16.4µM	n	14.6µM	n	n	n
CCOC(=O)CSCC(=O)N1N=C(c2cccs2)CC1c1ccc(F)cc1 (stereo not given)	u	n	15µM	n	n	n
Cc1cc(=O)oc2cc(NC(=O)C(C)Oc3cccc(Cl)c3)ccc12 (stereo not given)	u	n	u	n	25.9µM	u
CCOc1ccc(NC(=O)CN2CCN(CC(=O)Nc3ccccc3OCC)CC2)cc1	21µM	n	16µM	n	x	x
C=C(/C=C/c1ccc(N(C)C)cc1)c1nc2ccccc2s1	0.11µM	u	0.089µM	n	x	x
CCOc1ccc(CNC(=O)c2ccc3nc(CC)c(CC)nc3c2)cc1	18.4µM	n	16.4µM	n	x	x
Fc1ccccc1CNc1nc(-c2cccnc2)nc2ccccc12	23µM	n	u	n	n	n
CC(C)c1ccc(-c2noc(SCC(=O)N3CCN(c4ccccc4F)CC3)n2)cc1	21µM	n	23µM	n	x	x
COc1cc(OC)c(NC(=O)CCCn2nc(C)c3c(C)n(-c4ccccc4)nc3c2=O)cc1Cl	u	n	u	n	x	x
Cc1c(C(=O)OCCOc2ccccc2)[nH]c2c1C(=O)CC(c1ccc(C(C)(C)C)cc1)C2 (stereo not given)	u	n	n	n	x	x
SMILES	TDP1 cell noCPT	KB-V1 MDR tox	DT40 TDP1 CPT	KB-3-1 tox	HT1080NT lethal	HT1080 IDH1KD tx
Cc1ccc(-n2ncc3c(N4CCC(Cc5ccccc5)CC4)ncnc32)cc1	u	n	u	n	x	x
COc1ccccc1Nc1nc(-c2sc(NC(=O)c3ccco3)nc2C)cs1	14.6µM	n	16.4µM	u	u	n
Cc1ccc(CN2C3=NCCCN3c3ccccc32)cc1	u	n	15µM	u	n	n
Cc1cc(C(=O)COC(=O)c2ccc(F)cc2F)c(C)n1C1CC1	n	n	n	n	n	n
COc1ccc(Nc2nnc(-c3ccc(C)c(S(=O)(=O)N4CCN(C)CC4)c3)c3ccccc23)cc1	u	n	u	u	x	x
Clc1ccc(N(CC2CO2)CC2CO2)cc1 (stereo not given)	0.65µM	u	0.46µM	n	n	n
COc1ccc(CN2CCN(C(=O)CCC(=O)c3ccc(C)s3)CC2)cc1OC	u	4.11µM	n	n	n	n
CC(C)(C)c1ccc(C(=O)C[n+]2ccc(Cl)c3ccc(Cl)cc32)cc1	0.35µM	u	0.89µM	0.26µM	x	x
COC(=O)c1cc(NC(=O)CCc2c(C)nc3cc(-c4ccccc4)nn3c2C)cc(C(=O)OC)c1	n	n	n	n	x	x
Cc1c(Cl)cnc(NC(=O)COC(=O)c2ccncc2)c1Cl	n	u	n	n	n	n
COc1cccc(NC(=O)C2CCOC2=O)c1 (stereo not given)	n	n	n	n	n	n
O=C(Cn1nnc(-c2ccc(Cl)cc2)n1)NC(=O)NC1CCCC1	n	n	n	n	n	n
CCC(=O)Nc1cccc(NC(=O)c2cccc([N+](=O)[O-])c2C)c1	23.1µM	n	u	n	n	n
Cc1nn(Cc2ccccc2Cl)c(C)c1NC(=O)c1cc(-c2ccc(F)cc2)on1	n	n	u	n	n	n
CC1Sc2n(c3ccccc3[n+]2C)N=C1c1ccccc1 (stereo not given)	1.5µM	n	1.5µM	7.3µM	n	7.3µM
CCOC(OCC)c1cn(Cc2ccc(C(=O)c3ccccc3)cc2)nn1	23µM	u	23µM	18µM	u	u
COc1ccc(N/C(=N/c2nc(C)cc(C)n2)NC(=O)Nc2ccc(Cl)c(Cl)c2)c(OC)c1	n	n	n	n	n	n
CCOc1ccc(-n2cc(C(=O)NCc3ccco3)c3cc(OC)c(OC)cc3c2=O)cc1	u	n	u	0.517µM	n	n
Cc1ccc(N(C)C(=O)Cn2nc(Cc3ccncc3)c3ccccc3c2=O)cc1C	n	x	n	x	x	x
Cc1ccc(S(=O)(=O)NC(=O)c2ccc(Br)o2)cc1	n	n	n	n	n	n
COCCCn1c(=O)c2sccc2n2c(CCCC(=O)NCc3cccc(OC)c3)nnc12	u	n	u	n	n	n
CCNC(=O)C1(C)CCN(C(=O)c2ccccc2OC)C1 (stereo not given)	n	n	n	n	n	n
COc1cc(-c2nnc(SCC(=O)NC(C)C)o2)cc(OC)c1OC	n	u	n	n	x	x
